M1 antag – M1 muscarinic receptor (rat) antagonism; CHO-M1 cells, Fluo-4 calcium, ACh EC80 antagonist mode; hits give low values; hit rate 3.4% among 64,000; B-score at 10 µM; AID 628;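 active = calcium fluorescence response, raw or row-and-column corrected B-score, differing from the plate sample mean either way at a set confidence level, mostly lower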
Target sequence (P08482 whole entry, looked up): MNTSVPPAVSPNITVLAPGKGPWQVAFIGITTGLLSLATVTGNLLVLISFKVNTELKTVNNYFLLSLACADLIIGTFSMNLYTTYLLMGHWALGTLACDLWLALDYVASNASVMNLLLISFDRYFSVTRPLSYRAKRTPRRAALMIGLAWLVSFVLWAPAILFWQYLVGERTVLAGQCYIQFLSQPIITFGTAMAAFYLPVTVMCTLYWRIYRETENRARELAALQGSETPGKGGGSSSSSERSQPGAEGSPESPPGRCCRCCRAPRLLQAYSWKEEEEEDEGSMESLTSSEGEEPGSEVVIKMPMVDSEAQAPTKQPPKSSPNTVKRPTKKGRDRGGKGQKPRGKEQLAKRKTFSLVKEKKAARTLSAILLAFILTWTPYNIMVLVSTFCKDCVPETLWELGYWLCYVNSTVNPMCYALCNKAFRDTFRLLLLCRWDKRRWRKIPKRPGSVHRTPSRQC
PLAP act – activates human placental alkaline phosphatase | P05187 | activation fold at 20 µM | hit rate 1.2% among 96,000 | purified PLAP enzyme, luminescent substrate read-out; hits give high values | AID 696; in the data active = activation fold above about 2
HER2 expr 66K – lowers expression of human Her2 kinase; SKBR-3 HER2 protein level, AlphaScreen, 18-24 h; hits give low values; HER2 level % of control, % at 10 µM; hit rate 0.69% among 65,000; AID 645;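 active = HER2 level under 5% of the carrier-only control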;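 also: 100% = DMSO carrier and 0% = 500 nM PU-H71 HSP90 inhibitor; lower value means stronger loss of Her2 protein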
M1 ag – agonists of M1 muscarinic receptor; CHO-M1 cells, Fluo-4 calcium fluorescence, agonist mode; hits give high values; B-score at 10 µM; hit rate 3% among 64,000; AID 626;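 active = fluorescence rise, raw or as B-score row- and column-corrected plate score, outside the 99.7% band of its plate's samples, either direction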
Cav32 inh – inhibitors of human Cav3.2 T-type calcium channel. B-score at 10 µM. hit rate 4% among 100,000. O95180. Cav3.2-expressing cells, Fluo-4 calcium fluorescence FDSS; hits give low values;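 active = single-dose well whose peak fluorescence ratio is a statistical outlier from its plate by either plate-standardised score or position-corrected B-score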
Numbers without * were called inactive; . = no result shown. The list is not random: actives were taken first. Their share in the collection is about 7.9%.

SMILES	M1 antag	PLAP act	HER2 expr 66K	M1 ag	Cav32 inh
O=C(CSC1=NCCS1)N1CCOCC1	2.1*	1	87	-1.5	-1.5
COc1c2c(c(C)c3c1C(=O)OC3)O[C@@]1(C)CC[C@@]3(O)C(C)(C)OC(=O)CC[C@]3(C)[C@H]1C2	.	.	.	.	0.29
COC(=O)C1=C(C)NC2=C(C(=O)CCC2)C1c1coc2ccccc2c1=O (stereo not given)	-1.3	0.8	96	-1.7	0.52
Oc1ccc(N=Nc2n[nH]c(-c3ccc(Cl)cc3)n2)cc1	.	0.7	.	.	1.4
Cc1ccc(Nc2nc(N)nc(CN3CCN(Cc4ccc5c(c4)OCO5)CC3)n2)cc1Cl	-0.063	1.7	103	-0.23	-5.2*
O=C(NCc1ccc(F)cc1)C1CCN(C(=O)NCc2ccccc2)CC1	-0.24	1	91	-0.32	0.58
O=S(=O)(Nc1ccc2c(c1)OCO2)c1ccc(Br)s1	-0.33	0.9	99	0.11	-2.7
CN(C)c1ccc(CN(C(=O)C2COc3ccccc3O2)C2CCS(=O)(=O)C2)cc1 (stereo not given)	0.31	1.1	100	1.2	0.35
CCCCS(=O)CC(O)COc1ccc(C(C)(C)C)cc1 (stereo not given)	0.37	1.2	74	0.43	-0.51
Cn1c(=O)c2c(nc(NCc3ccc4c(c3)OCO4)n2Cc2ccccc2F)n(C)c1=O	-0.076	0.9	124	-0.67	-0.87
CCc1nnc(NC(=O)CSc2nnc(CNc3ccc(Cl)cc3)o2)s1	1.2	0.9	52	-0.072	-4*
CCC(C)(C)NC(=O)CN(CC1CCCO1)C(=O)CCC(=O)Nc1nccs1 (stereo not given)	0.53	1.1	109	0.41	-0.4
COCCCn1cc(C(=O)c2cc(OC)ccc2OCC(=O)Nc2cc(C)on2)cc(C#N)c1=O	.	0.8	.	.	2.8
CN(C)CCCNS(=O)(=O)c1ccc(N2CCC(c3ccc(Cl)cc3)=N2)cc1	.	2.3*	.	.	2.1
COC(=O)CSc1nnc(-c2ccc(S(=O)(=O)N3CCCCC3)cc2)o1	0.53	1	62	-0.33	0.25
O=C(NCC1(c2ccccc2)CCCC1)C(=O)NCC1(c2ccccc2)CCCC1	.	.	.	.	0.79
CC(C)(C)C1CCC2(CC1)C(C#N)=C(SCC(=O)Nc1ccccc1)NC(=O)C2C#N (stereo not given)	-0.022	1.6	56	0.86	-6.7*
COc1ccc(/C=C/C(=O)NC(=S)NNC(=O)c2ccco2)cc1	.	.	.	.	-5.3*
O=C(CSc1ncn[nH]1)N(C1CCCCC1)C1CCCCC1	.	2*	.	.	-1.1
O=C(CSCc1cccc(Cl)c1)N1CCN(Cc2ccc3c(c2)OCO3)CC1	.	1.8	.	.	-5.1*
CCOC(=O)c1cnc(Nc2nc3ccccc3o2)nc1C	.	2.8*	.	.	0.092
CCCCOc1ccc(C2(C)CC(=O)NC2=O)cc1 (stereo not given)	0.017	1.3	107	-0.46	0.33
O=C(CCSc1nnc(-c2ccco2)o1)Nc1ccc(Cl)cc1	-0.43	1.1	102	-1.3	-1.6
c1ccc(Cn2nnnc2C(c2cccs2)N2CCc3ccccc3C2)cc1 (stereo not given)	-0.023	0.8	105	-0.41	-3.8*
O=C(NC(NC(=S)Nc1ccc(Cl)cc1Cl)C(Cl)(Cl)Cl)c1cccc([N+](=O)[O-])c1 (stereo not given)	.	1.2	.	.	-4.9*
SMILES	M1 antag	PLAP act	HER2 expr 66K	M1 ag	Cav32 inh
COc1cccc(-c2nnc(SCC(=O)NCc3ccc4c(c3)OCO4)n2Cc2ccco2)c1	.	1.1	.	.	-4.6*
COC(=O)/C(=C(/F)SCC(C)=O)C(F)(F)F	.	1.1	.	.	-0.29
Cc1cccc(NC(=O)Nc2cccc(C#N)c2)n1	0.0088	0.9	55	-0.11	-4.2*
CCCNC(=O)c1ccccc1NC(=O)c1ccccc1N(C)S(=O)(=O)c1ccc(C)cc1	.	.	.	.	-4.7*
Cc1cccc(C)c1NC(=O)C(C)c1ccc(-c2ccccc2)c(F)c1 (stereo not given)	.	0.9	.	.	-4.3*
CCCCC1(Cc2cccc([N+](=O)[O-])c2)C(=O)N(c2ccccc2)N(c2ccccc2)C1=O	.	0.9	.	.	-2.3
CCOC(=O)c1ccc(N2C(=O)c3n[nH]c(C)c3C2c2ccco2)cc1 (stereo not given)	0.58	2.7*	72	0.18	-1.5
CCOC(=O)c1[nH]c2ccc(Br)cc2c1NC(=O)CCN1CCN(C(=O)OCC)CC1	-0.5	1.5	97	2.6	-0.9
Oc1ccc2ccccc2c1/C=N/c1nc2c(s1)CCCC2	.	1.2	.	.	-0.042
O=C(O)c1cc(-c2ccccn2)n[nH]1	-0.25	2.5*	101	1.3	0.76
O=C(Nc1ccn(Cc2ccccc2F)n1)c1ccc(COc2cccc(Br)c2)cc1	.	1.1	.	.	-7.3*
O=[N+]([O-])c1cc(S(=O)(=O)C(F)(F)F)ccc1Sc1nc2ccccc2[nH]1	.	1.1	.	.	-4.5*
c1coc(Cn2nnnc2CN2CCN(C3CCCCC3)CC2)c1	1.3	1.4	82	0.76	0.0047
O=[N+]([O-])c1ccc2nc(-c3ccccc3)n(OCc3ccc(Cl)cc3)c2c1	.	1.1	.	.	-4.5*
COc1ccc(CCNC(=O)COC(=O)c2ccc(Br)o2)cc1	.	0.8	.	.	-3.8*
Nc1cc(-c2ccc(Br)cc2)nn1S(=O)(=O)c1cccc2nsnc12	.	1.1	.	.	.
Cn1c(=O)c2c(nc(CN3CCN(c4ccccc4)CC3)n2CCc2ccccc2)n(C)c1=O	0.8	.	77	0.13	-5.7*
COc1ccc(-c2csc(NC(=O)C3CCCCN3S(=O)(=O)c3ccccc3)n2)cc1 (stereo not given)	.	1	.	.	-6.2*
CC1(C)Cc2c(C#N)c(N3CCN(C(=O)c4ccco4)CC3)nc(Cc3ccccc3)c2CO1	0.019	1.3	41	-0.15	-4.6*
c1coc(CNc2nc3ccccc3n2CCN2CCOCC2)c1	-0.18	1.1	147	0.076	1.3
COc1ccc(Nc2nc(N)nc(CN3CCOCC3)n2)cc1	0.14	1	84	0.52	0.21
COc1ccc([N+](=O)[O-])cc1NC1CCCCC1	.	1	.	.	-5*
COC(=O)[C@@H]1C[C@@H]2CC[C@@H](O)C[C@@H]2N1Cc1ccccc1OS(=O)(=O)c1ccc(C)cc1	.	.	.	.	0.44
CCOc1ccc2nc(NC(=O)C(NS(=O)(=O)c3cccc4nsnc34)C(C)C)sc2c1 (stereo not given)	.	2.4*	.	.	-1.5
CCn1c(CN2CCN(c3ccc(Cl)cc3)CC2)nc2ccccc21	.	.	.	.	-6.7*
CC(C)(C)SCCNS(=O)(=O)c1ccc(F)cc1	-0.44	0.8	102	-0.16	-0.54
Cc1ccc(CNC(=O)C(=O)NCC2OCCN2S(=O)(=O)c2cccs2)cc1 (stereo not given)	.	.	.	.	-4.7*
CCOCCCn1c(=N)c(C(=O)Nc2cc(C)on2)cc2c(=O)n3ccccc3nc21	-0.18	.	114	5.9*	.
O=C(Cn1c(=O)oc2cc(S(=O)(=O)N3CCCC3)ccc21)N1CCc2ccccc2C1	.	1.1	.	.	-5.7*
CC(=O)N(Cc1c(C)nn(-c2ccccc2)c1Cl)c1ccc(Cl)cc1	.	1.3	.	.	-8.3*
